# Measured values taken from ChEMBL document CHEMBL3988442, “University of Dundee, Small-Polar-MMV Screening Library” (2021).
# Values joined by “and” are separate entries in the source; they are usually repeats but may differ in a detail not shown here. Equal values may be shown once. Among all 34,000 compounds or so, about 290 (0.85%) showed an effect of 50% or more. Many of the other results were omitted from the sample, so strong results are more common in it than they were.
# Tested on: Plasmodium falciparum
# Assay: Plasmodium falciparum sporozoite viability assay
# Type: functional, organism-based
# Design: scale not given: in the data most compounds retested in dose-response had high values
SMILES,Percent Effect (10 mM as filed; unlikely as a test dose),Percent Effect
CN1CCOC(C(=O)Nc2ccc3c(c2)nc(C(C)(C)C)n3C)C1 (stereo not drawn),104.1% and 105.2%,–
Cc1n[nH]c(C(=O)NCc2ccnc(OCC(F)(F)F)c2)c1Br,–,-2.803%
CC(NCc1ccccc1Cl)c1ccc2[nH]c(=O)[nH]c2c1 (stereo not drawn),–,4.238%
c1ccc2sc(N3CCC4(CCCN4Cc4ncc[nH]4)CC3)nc2c1,21.32% and 38.1%,–
CC(C)c1nnc(NC(=O)NC2CCN(Cc3ccccc3)C2)s1 (stereo not drawn),–,14.49%
CN1CCOC(CNC(=O)CCCOc2ccccc2F)C1 (stereo not drawn),51.69% and 61.26% and 47.35%,–
Cc1nccn1C1CCCN(C(=O)c2sccc2-n2cnnn2)C1 (stereo not drawn),–,-0.2931%
O=C(NC1CCCC1)C1Cc2nc(-c3ccsc3)sc2N1CC1CC1 (stereo not drawn),9.544% and 5.829% and 5.902%,–
Cc1nc(C(NC(=O)c2cc(C(C)C)[nH]n2)c2ccccc2)n[nH]1 (stereo not drawn),–,1.665%
c1ccc(Cc2nc(C3CC3)nn2-c2ccc3c(c2)OCCO3)nc1,32.69% and 40.6%,–
Cc1cc(C(=O)N2CCCC(C)C2)ccc1NCc1nc(C(C)C)no1 (stereo not drawn),54.84% and 44.37% and 61.2%,–
NC(=O)C1CN(C(=O)Nc2ccc(SC(F)(F)F)cc2)CCO1 (stereo not drawn),–,26.37%
COCCN(C)c1ccc(NCc2ccsc2)nc1,67.62% and 57.94%,–
COCCOc1ccc(S(=O)(=O)Nc2cccnc2O)cc1C,-10.26% and -4.441%,–
Cc1noc(C)c1CN(C)C(=O)NC1CCCN(S(C)(=O)=O)C1 (stereo not drawn),–,9.671%
Cl.Cl.O=C([C@H]1CCCN1)N1CC2(CCNCC2)c2cc(Cl)ccc21,–,12.41%
CC(NC(=O)c1cc(N2CCNC2=O)ccc1F)c1ccc(F)cc1 (stereo not drawn),-9.982% and -2.184%,–
Cc1cc2cc(C(=O)N[C@@H]3CC[C@@H](N4CCNC(=O)C4)[C@@H]3O)ccc2o1,–,-1.506%
Cl.Fc1ccccc1OCCc1cc(C2CNCCO2)n[nH]1 (stereo not drawn),–,-0.03121%
Cc1cc(-c2cnc(N3CCNC(=O)C3)nc2-c2sccc2C)on1,–,7.472%
NC(=O)C1CN(c2ccc3cc(Br)ccc3n2)CCO1 (stereo not drawn),80.55% and 85.86%,–
Cc1cncc(NC(=O)c2ccc(CN3CC[C@H](O)C3)cc2)c1,88.45% and 79.14%,–
O=C(CCc1ccco1)Nc1cc(C(F)(F)F)c[nH]c1=O,–,-11.4%
CCc1nc(C2CCCN(C(=O)NCCOC)C2)no1 (stereo not drawn),–,15.54%

SMILES,Percent Effect (10 mM as filed; unlikely as a test dose),Percent Effect
Cc1ccc(CCNC(=O)Nc2cc(C(F)(F)F)c[nH]c2=O)o1,–,-6.166%
O=C(Nc1ccccc1)N1CCc2nc(C(=O)N3CCCC3)sc2CC1,42.14% and 56.3% and 42.63%,–
O=C(COc1coc(CN2CCOCC2)cc1=O)c1ccc(Cl)cc1,–,-1.015%
CC(C)NC(=O)C1CCN(c2nc3nc[nH]c(=O)c3s2)CC1,–,4.304%
Cc1n[nH]c(C)c1CC(=O)NCc1ccccc1Cl,–,-5.904%
c1csc(-c2noc(CN3CCCCC3Cn3cccn3)n2)c1 (stereo not drawn),24.36% and 19.77% and 16.14%,–
O=C(c1cc(-c2cccnc2)[nH]n1)N1CCCC(c2cnccn2)C1 (stereo not drawn),–,12.79%
Cc1cnn(C2CCCN(C(=O)Cc3ccc(C)s3)C2)c1 (stereo not drawn),–,7.18%
CC(CO)CN(Cc1ccccc1)Cc1cnc2ccccc2n1 (stereo not drawn),33.49% and 37.4%,–
O=C(c1ccc(C2CCCO2)s1)N1CCOCC1 (stereo not drawn),-24.05% and -11.59%,–
Cc1nc(C)n(CC2CCCN2Cc2nc(-c3ccco3)no2)n1 (stereo not drawn),-0.3641% and 0.04429% and -1.23%,–
O=C1NCCN1C1CCN(CCOc2cccc3ccccc23)CC1,–,0.4468%
Cn1ncc2c1CCCC2NCc1ccc(Cl)s1 (stereo not drawn),-1.156% and -7.705% and -11.46%,–
CCCc1cc(CNC(=O)C2CCOc3ccccc3C2)on1 (stereo not drawn),–,10.71%
CCC(NC(=O)CCNC(=O)c1ccccc1F)c1cc(C)ccn1 (stereo not drawn),-6.667% and 1.59%,–
CN1CCc2nc3cc(C(=O)NCc4cccs4)ccc3c(=O)n2CC1,–,0.8687%
Cc1nc(-c2nc(C(=O)N(C)C)c3ccccn23)cn1C(C)C,38.79% and 23.46% and 42.96%,–
CNC(=O)C1CCN(Cc2nc(-c3ccc(SC)cc3)oc2C)C1 (stereo not drawn),-17.68% and 5.16% and 2.023%,–
COCCN1CCC2(CCN(C(=O)c3ccc(F)cc3)CC2)C1=O,–,6.318%
Cc1ccc(Nc2nccc(C3CCN(CC(N)=O)C3)n2)nc1 (stereo not drawn),101.9% and 103.5% and 87.92%,–
CC(=O)N1CCOC(c2cc(N3CC(O)C3)nc(C)n2)C1 (stereo not drawn),–,-19.49%
Cc1cccc(C(=O)N2CCN(C(=O)Cc3ccccn3)CC2)c1C,0.7402% and -14.31% and -17.8%,–
Cc1ncncc1C(=O)N1CCOC(C)(C(=O)NC2CCCC2)C1 (stereo not drawn),–,12.89%
CCc1n[nH]c(C(=O)NCCn2nccc2C)c1C,28.41% and 66.23% and 77.05%,–

SMILES,Percent Effect (10 mM as filed; unlikely as a test dose),Percent Effect
Cc1ccc(-c2nccn2-c2ccc(OC3CCN(C)CC3)cc2)o1,49.42% and 35.94%,–
Cn1nc(CNC(=O)c2ccc(OC(F)(F)F)cc2)c2c1CCOC2,–,-1.164%
c1ccc(-c2nc(CN3CCOC(Cn4cccn4)C3)cs2)cc1 (stereo not drawn),-13.99% and -29.39%,–
O=C1CCCN1Cc1nnc2n1CCN(Cc1ccco1)C2,–,15.42%
CCC(=O)NC1CCCN(C(=O)Nc2cccc(COC(C)C)c2)C1 (stereo not drawn),–,3.429%
CNc1cc(C)nc(N2C[C@H](NC(=O)C3CCOCC3)[C@@H](C3CC3)C2)n1,-9.822% and -7.832% and -7.881%,–
CN(C)c1cccc(C(=O)NCC(O)c2cccs2)c1 (stereo not drawn),12.86% and 4.207%,–
CC1=Nc2c(c(=O)[nH]n2C2CCCC2)C(c2ccc(C(=O)O)cc2)S1 (stereo not drawn),–,-7.784%
CCC1=N[C@@]2(CC[C@@H]3CN(Cc4ccc(Cl)cc4)C[C@@H]32)C(=O)N1C.O=C(O)C(F)(F)F,–,-5.486%
Clc1ccc(OCCCN2CCN(c3cnccn3)CC2)cc1,–,-11.56%
CC1CCc2nn(CCNC(=O)Cc3ccccc3F)c(=O)cc2C1 (stereo not drawn),-25.04% and -6.135% and -21.75%,–
Cc1cccc(NC2CCN(C(=O)Nc3cc(F)cc(F)c3)CC2)n1,-0.7988% and 3.277% and 6.003%,–
CC(=O)N1CCCC(Cc2cncc(Br)c2)C1 (stereo not drawn),–,6.529%
c1cc(N2CCOCC(Cc3ccc4[nH]ccc4c3)C2)ncn1 (stereo not drawn),–,5.765%
CC(C)c1n[nH]c(C2CN(C(=O)c3cn4ccccc4n3)CCO2)n1 (stereo not drawn),–,-4.937%
CC(c1ccccn1)N(C)Cc1cc2cc3c(cc2[nH]c1=O)OCO3 (stereo not drawn),18.92% and 31.37% and 23.56%,–
O=C(CCn1cccn1)NS(=O)(=O)N1CCCc2ccccc21,88.08% and 94.17% and 83.19%,–
COc1ccc(CC(=O)N2CCCC2Cn2cc(C)cn2)cc1OC (stereo not drawn),8.878% and 3.897% and 0.6031%,–
O=C(Nc1cc(C2CCOCC2)[nH]n1)c1cc[nH]n1,–,-6.094%
Cc1csc(NC(=O)c2cnc(C3CCCN(C)C3)cn2)n1 (stereo not drawn),50.33% and 85.32% and 71.26%,–
Cc1cccc(NC(=O)[C@@H]2CCCN2Cc2ccc(C#N)cc2F)n1,–,-15.69%
CCC(CC)c1nnc(NC(=O)N2CCC(C(N)=O)CC2)s1,-8.76% and -13.24%,–
Cc1noc(C)c1CC(=O)N1CCCC(n2ccnc2C)C1 (stereo not drawn),–,-6.625%
CN(C)C(=O)CN1CCC2(CC1)CC(=O)c1ccc3ccccc3c1O2,28.41% and 58.1% and 56.14%,–

SMILES,Percent Effect (10 mM as filed; unlikely as a test dose),Percent Effect
Cc1cc(C)n(C2CN(CC(=O)N(C)Cc3ccc(C)o3)C2)n1,–,-8.906%
Cc1sc2c(C3CCNCC3)nc(Nc3cccc(F)c3)n2c1C.Cl,63.64% and 42.54% and 49.37%,–
c1ccc(Cc2noc(CN3CCc4c(ncn4C4CC4)C3)n2)cc1,-14.98% and -2.391% and 8.348%,–
CC(C)C(=O)N1CCCC(c2cncc(Oc3cccnc3)n2)C1 (stereo not drawn),–,-4.997%
O=C(NCCc1ccccc1)c1cccc(S(=O)(=O)NC2CCOC2)c1 (stereo not drawn),–,-7.302%
Cc1ccc(CN(CCN(C)C)Cc2ccnn2C2CCCCO2)o1.O=C(O)CC(O)(CC(=O)O)C(=O)O (stereo not drawn),–,-4.714%
COc1cccc(-c2cc(C3CCCNC3)ccn2)c1 (stereo not drawn),–,10.99%
Cc1noc(CN(CCc2cccs2)Cc2cccc(C#N)c2)n1,-26.23% and -21.92%,–
Cc1cnn(CC2CCCN2Cc2nc(N)c3ccccc3n2)c1 (stereo not drawn),22.63% and 18.94% and 34.15%,–
CC(C)c1nc2c(n1C)CCN(Cc1nc(-c3ccoc3)no1)C2,83.83% and 76.55% and 70.15%,–
Cc1ccccc1C(C(=O)O)N(C)CC1CCOCC1 (stereo not drawn),–,-26.36%
Oc1nnc(-c2cccs2)c2sc(N3CCCC3)nc12,-6.906% and -7.819%,–
Cn1cc(C(=O)N2C[C@@H]3CN(S(C)(=O)=O)CCO[C@@H]3C2)cn1,–,-2.6%
Cc1[nH]/c(=N\C(=O)c2csc(NCC(C)C)n2)sc1C,72.35% and 45.27% and 35.24%,–
Cl.Cn1cc([C@@H]2CN(S(=O)(=O)c3cccs3)C[C@H]2N)c2ccncc21,–,-0.5895%
Cc1ccncc1CN1CCOCC1c1[nH]ncc1C (stereo not drawn),–,-4.491%
CN(C)C(=O)CN1CCCC1c1nccnc1Nc1ccccn1 (stereo not drawn),–,-3.467%
CN(C)CCNc1ccc(-c2nc(-c3ccccc3F)no2)cn1,80.1% and 68.27%,–
CCOC(=O)CSc1ccc(-c2nc(CC)no2)cn1,40.67% and 46.73%,–
COCC(NC(=O)c1cn2ccsc2n1)c1ccnn1C (stereo not drawn),–,0.7162%
O=C(Cn1cnc2cc3c(cc21)OCCCO3)NC1CCCC1,34.04% and 26.95% and 25.51%,–
